# According to PubChem BioAssay (NCATS):
# Inconclusive results are not listed. Entries that show only a call come without a potency. Unmarked numbers belong to inactive results. Activity calls are given as the source filed them. Calls come from the whole dose curve; as a rule, active = well fitted curve in the direction sought with a large enough effect; inconclusive = small, poorly fitted or top-dose-only effect, or another doubt; inactive = no such curve, though single readings can be large; an effect the other way counts as inactive or inconclusive.
# Legend:
# NIH3T3 = experiment: qHTS assay to identify novel small-molecules to repurpose for Merkel cell carcinoma treatment (AID 1296009); details: MCC and control cell lines, CellTiter-Glo viability, 72 h; series mostly up to 44.8 µM; note: nearly all actives have a fitted effect of over 60% in size
# Procedure, shortened: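 Cells were treated for 72 hr at 37 degree celsius with compounds in 8- or 11-point dose response. Viability was read by CellTiter-Glo luminescence, normalized to no-cell (cytotoxicity) and DMSO controls.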
# CAOV3 = experiment: Primary qHTS to identify gynecologic anti-cancer compounds using libraries of approved drugs and bioactive compounds (AID 1345084); details: Gynecologic cancer cell panel viability, ATPlite luminescence, 48 h; series mostly up to 57.5 µM; note: nearly all actives have a fitted effect of over 55% in size
# Procedure, shortened: (§1)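 48 h compound exposure at 37 C, 5% CO2; five-point qHTS. ATPlite luminescence readout of cell ATP.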
# CASKI = experiment: as above; details: Gynecologic cancer cell panel viability, ATPlite luminescence, 48 h; series mostly up to 57.5 µM
# Procedure, shortened: as §1
# Es-2 = experiment: as above; details: Gynecologic cancer cell panel viability, ATPlite luminescence, 48 h; series mostly up to 57.5 µM
# Procedure, shortened: as §1
# HeLa = experiment: as above; details: Gynecologic cancer cell panel viability, ATPlite luminescence, 48 h; series mostly up to 57.5 µM
# Procedure, shortened: as §1
# Hek293T = experiment: as above; details: Gynecologic cancer cell panel viability, ATPlite luminescence, 48 h, control line for the selectivity index; series mostly up to 57.5 µM
# Procedure, shortened: as §1
# JEG-3 = experiment: as above; details: Gynecologic cancer cell panel viability, ATPlite luminescence, 48 h; series mostly up to 57.5 µM
# Procedure, shortened: as §1
# OV90 = experiment: as above; details: Gynecologic cancer cell panel viability, ATPlite luminescence, 48 h; series mostly up to 57.5 µM
# Procedure, shortened: as §1
# PA-1 = experiment: as above; details: Gynecologic cancer cell panel viability, ATPlite luminescence, 48 h; series mostly up to 57.5 µM
# Procedure, shortened: as §1
# SKOV3 = experiment: as above; details: Gynecologic cancer cell panel viability, ATPlite luminescence, 48 h; series mostly up to 57.5 µM
# Procedure, shortened: as §1
# Tov-21-G = experiment: as above; details: Gynecologic cancer cell panel viability, ATPlite luminescence, 48 h; series mostly up to 57.5 µM
# Procedure, shortened: as §1
# Tov112D = experiment: as above; details: Gynecologic cancer cell panel viability, ATPlite luminescence, 48 h; series mostly up to 57.5 µM
# Procedure, shortened: as §1
# C33A = experiment: as above; details: Gynecologic cancer cell panel viability, ATPlite luminescence, 48 h; series mostly up to 57.5 µM
# Procedure, shortened: as §1
# Potency is the fitted concentration of half-maximal effect.
SMILES,Potency (NIH3T3),Potency (CAOV3),Potency (CASKI),Potency (Es-2),Potency (HeLa),Potency (Hek293T),Potency (JEG-3),Potency (OV90),Potency (PA-1),Potency (SKOV3),Potency (Tov-21-G),Potency (Tov112D),Potency (C33A),outcome (NIH3T3)
C/C=C/[C@@H]1C=C[C@@H]2C[C@H](C)CC[C@H]2[C@]1(C)/C(O)=C1/C(=O)[C@@H](CO)N(C)C1=O,inactive,inactive,inactive,inactive,inactive,inactive,inactive,inactive,inactive,inactive,inactive,inactive,–,–
NC(=O)c1cccc2[nH]c(-c3ccc(C4CCCN4)cc3F)nc12 (stereo unspecified),inactive,10000 nM (active),–,15800 nM (active),–,12600 nM (active),11200 nM (active),–,–,14100 nM (active),12600 nM (active),15800 nM (active),17800 nM (active),–
COC1CC(O[C@H]2CC[C@]3(C)C4CC[C@@]5(C)C(=O)[C@]4(CC[C@@H]3C2)CC[C@@H]5C2=CC(=O)OC2)OC(C)C1OC1OC(COC2OC(CO)C(O)C(O)C2O)C(O)C(O)C1O (stereo partly specified),–,–,–,2820 nM (active),–,–,–,–,3160 nM (active),–,2240 nM (active),1120 nM (active),2820 nM (active),inactive [at 9.27 µM]
CC[C@@H](C)Nc1cc(C(=O)NC2CC3CC[C@@H](C2)N3c2ccc(C(=O)C3CC3)cn2)c(C)cc1C(N)=O (stereo partly specified),184 nM (active),794 nM (active),–,–,–,316 nM (active),–,316 nM (active),316 nM (active),–,398 nM (active),–,–,–
COc1ccc(C2(CNC(=O)c3ccc(NC(=O)c4ccco4)cc3)CCOCC2)cc1,–,inactive,inactive,inactive,inactive,inactive,inactive,inactive,inactive,inactive,inactive,–,inactive,–
CC(C)(O)/C=C/C(=O)[C@](C)(O)[C@H]1[C@H](O)C[C@@]2(C)[C@@H]3CC=C4[C@@H](C[C@H](O[C@@H]5O[C@H](CO)[C@@H](O)[C@H](O)[C@H]5O)C(=O)C4(C)C)[C@]3(C)C(=O)C[C@]12C,inactive,–,inactive,inactive,inactive,inactive,inactive,inactive,inactive,–,inactive,inactive,inactive,–
Cc1ccc(C(C)C)c(O[C@@H]2O[C@H](CO)[C@@H](O)[C@H](O)[C@H]2O)c1,–,inactive,inactive,inactive,inactive,inactive,inactive,inactive,inactive,inactive,inactive,–,inactive,–
O=C1Cc2c([nH]c3ccc(Br)cc23)-c2ncccc2N1,inactive,–,inactive,inactive,–,inactive,inactive,–,inactive,inactive,inactive,inactive,inactive,–
